Compound activity: PubChem, several laboratories
Only some compounds are listed: those with a hit (about 2.8% of all), similar ones and a draw of the others.
IDE cell inh: inhibitors of human insulin-degrading enzyme in cells. AID 434962. HEK cells, FAbetaB cleavage, fluorescence polarization. P14735. hit rate 0.41% among 320,000. inhibition, % at 5.59 µM;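 active = percent inhibition above the average of all tested compounds plus 3 SD, set per screening campaign, cut at about 16% in these data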;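 also: IDE supplied by intact live HEK cells; FP after avidin binding of uncleaved biotin substrate so inhibition keeps polarization high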
PP5 inh: blocks human protein phosphatase 5 activity; purified PP5c, OMFP substrate fluorescence; hit rate 0.18% among 320,000; inhibition, % at 6.7 µM;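 active = inhibition above the campaign's mean inhibition across all tested compounds plus 3 SD, cut at about 9.5% in these data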
IDE act: activators of human insulin-degrading enzyme in cells; P14735; HEK cells, FAbeta-B cleavage, fluorescence polarization; 0% vehicle, 100% cell-free pure enzyme wells; activation, % at 5.96 µM; hit rate 0.073% among 340,000; AID 493087;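 active = activation above the mean of all tested compounds plus 3 SD, set per screening campaign, cut at about 17% in these data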
SKKanGAS inh: SKKanGAS growth inhibition | S. pyogenes SKKanGAS, kanamycin growth, BacTiter-Glo, 6 h | inhibition, % at 7.5 µM | hit rate 1.3% among 300,000 | AID 1662;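 active = mean replicate score, as percent of positive control median, at least 50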;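 also: strain carries kanamycin resistance gene driven by streptokinase promoter and grows in 40 µg/ml kanamycin; loss of luminescence reflects streptokinase promoter inhibition or plain growth inhibition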
PP1 inh: counter-screen for PP5 inhibitors: inhibitors of human PP1-alpha; purified PP1alpha, OMFP fluorescence; P62136; hit rate 0.9% among 320,000; inhibition, % at 6.7 µM;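 active = inhibition above the mean inhibition of all tested compounds plus 3 SD, computed separately for each screening campaign, cut at about 15% in these data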
Target sequence (P62136 whole entry, looked up): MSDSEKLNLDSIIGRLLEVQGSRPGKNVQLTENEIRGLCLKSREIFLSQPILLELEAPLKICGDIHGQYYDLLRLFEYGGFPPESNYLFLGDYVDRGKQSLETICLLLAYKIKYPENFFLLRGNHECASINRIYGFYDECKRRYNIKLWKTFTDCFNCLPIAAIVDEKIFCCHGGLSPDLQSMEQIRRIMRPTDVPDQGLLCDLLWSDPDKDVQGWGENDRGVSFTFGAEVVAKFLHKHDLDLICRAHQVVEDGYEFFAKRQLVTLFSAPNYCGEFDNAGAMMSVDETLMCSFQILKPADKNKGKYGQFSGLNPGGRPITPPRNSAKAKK
Granule exo inh: lytic granule exocytosis inhibition. AID 651702. hit rate 0.66% among 360,000. inhibition, % at 10 µM. TALL-104 LAMP-1 surface exposure, flow cytometry; cells stimulated with thapsigargin and PMA;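 active = inhibition above about 55%, limit read from the data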
Granule exo CP1: blocks lytic granule exocytosis | hit rate 11% among 1,500 | TALL-104 cells, LAMP-1 externalization, flow cytometry; stimulated with PMA plus thapsigargin | AID 651954 | shares compounds with Granule exo inh | inhibition, % at 10 µM; in the data active = inhibition above about 60%
Large screens that a line does not name were inactive (follow-up assays come after a bar, where shown); ! = not active in a repeat.

COc1cccc(C2C=C(Nc3ccccc3)C(=O)N2c2ccccc2)c1 (stereo not given)	none
CC(C)c1ccc(C(=O)N2CCCCC2c2cc(C(=O)NCc3cccnc3)no2)cc1 (stereo not given)	none (no result: IDE cell inh, PP5 inh, IDE act, SKKanGAS inh, PP1 inh)
CC1(C)CC2CC(C)(CN2C(=O)NC(=O)c2ccccc2)C1 (stereo not given)	Granule exo inh 66 | Granule exo CP1 inactive
COc1ccc2noc3c2c1C(=O)c1ccccc1-3	IDE act 38, Granule exo inh 88 | Granule exo CP1 inactive
O=C(Nc1nc(-c2ccccc2)cs1)c1ccc(=O)[nH]c1	none
CCCCCCCCC(c1nc2ccccc2[nH]1)N1CCN=C1c1cc2ccccc2[nH]1 (stereo not given)	Granule exo inh 76 (no result: IDE cell inh, PP5 inh, IDE act, SKKanGAS inh, PP1 inh) | Granule exo CP1 inactive
COC(=O)[C@]12CCCCC=C1N(CCc1ccc(OC)c(OC)c1)C(=O)[C@H](CC(=O)NCCc1ccccc1OC)C2	none (no result: IDE cell inh, PP5 inh, IDE act, SKKanGAS inh, PP1 inh)
CCOC(=O)C1(Cc2ccccc2)CCN(Cc2ccc(C)s2)CC1	Granule exo inh 64 | Granule exo CP1 inactive
O=[N+]([O-])c1ccc(-c2cnc(SCc3ccccc3Cl)[nH]2)cc1	none
Oc1ccc(Cl)c(CN2CCN(c3ncc(Cc4ccccc4)cn3)CC2)c1	none (no result: IDE cell inh, PP5 inh, IDE act, SKKanGAS inh, PP1 inh)
Cc1cc(C)cc(NC(=O)Cc2ccc(S(=O)(=O)N3CCCC3)s2)c1	none (no result: SKKanGAS inh)
CCOC(=O)C1(Cc2cccc(OC)c2)CCN(C/C=C/c2ccccc2)CC1	Granule exo inh 64 | Granule exo CP1 inactive
COc1ccc(OC)c(C2=Nn3c(nnc3C3CCCCC3)SC2)c1	Granule exo inh 73 | Granule exo CP1 inactive
Cc1ccccc1N=C1NC(=O)/C(=C/c2cccn2-c2cccc(C(=O)O)c2)S1	none (no result: IDE cell inh, PP5 inh, IDE act, PP1 inh, Granule exo inh)
Cc1nc(SCc2nc3ccc([N+](=O)[O-])cc3[nH]2)c2oc3ccccc3c2n1	Granule exo inh 93 (no result: PP5 inh, SKKanGAS inh, PP1 inh) | Granule exo CP1 inactive
CCNCC(=O)N1c2ccccc2CCc2ccc(NC(=O)OCC)cc21	Granule exo inh 57 | Granule exo CP1 inactive
Fc1cccc(Cc2c(-c3cccc(Cl)c3)nc3c4ccccc4ccn23)c1	none (no result: IDE cell inh, PP5 inh, IDE act, SKKanGAS inh, PP1 inh)
CCc1ccccc1NC(=O)CN(c1ccc(OC)cc1OC)S(=O)(=O)c1ccccc1	Granule exo inh 70 | Granule exo CP1 inactive
COc1ccc(OC)c(-c2csc(NC(=O)Cc3ccccc3OC)n2)c1	Granule exo inh 68 | Granule exo CP1 inactive
Cc1cc(C(=O)Nc2ccc(Nc3ccccc3)cc2)ccc1[N+](=O)[O-]	Granule exo inh 64 | Granule exo CP1 inactive
CCn1c2c(c3cc(OCC(C)C)ccc31)CCCC2=O	Granule exo inh 58 | Granule exo CP1 inactive
Cn1cc(Cc2ccc(C(=O)N3CCCCC3)cn2)c2ccccc21	none (no result: IDE cell inh, PP5 inh, IDE act, SKKanGAS inh, PP1 inh)
CCCCN(CC)C(=O)CSc1nc2n[nH]c(C)c2c(=N)n1-c1cccc(C)c1	Granule exo inh 62 | Granule exo CP1 inactive
COc1ccc(S(=O)(=O)N2CCOCC2)cc1NC(=O)c1cc2c(s1)CCCC2	none
COc1ccc(S(=O)(=O)n2nc(-n3c(C)ccc3C)c3c(F)cccc32)cc1OC	none
O=c1c2ccccc2sn1-c1ccc(Cl)cc1	Granule exo inh 79 (no result: IDE cell inh, PP5 inh, IDE act, SKKanGAS inh, PP1 inh) | Granule exo CP1 104
O=c1c2ccc(F)cc2sn1-c1ccccc1	Granule exo inh 71 (no result: IDE cell inh, PP5 inh, IDE act, SKKanGAS inh, PP1 inh) | Granule exo CP1 100
O=C1OC(c2ccccc2)(c2cc(Br)ccc2O)c2ccccc21 (stereo not given)	Granule exo inh 103 (no result: IDE cell inh, PP5 inh, SKKanGAS inh, PP1 inh) | Granule exo CP1 99
CNc1cccc(-c2ccc(N3CCN(C)CC3)nc2)n1	none (no result: IDE cell inh, PP5 inh, IDE act, SKKanGAS inh, PP1 inh)
CCOC(=O)C1(Cc2ccccc2)CCN(Cc2cc(OC)c3c(c2)OCO3)CC1	Granule exo inh 60 | Granule exo CP1 inactive
COc1ccc(-c2nc(N)nc(C)c2-c2ccc(Cl)cc2)c(O)c1	Granule exo inh 61 | Granule exo CP1 inactive
CCN1CCN(Cc2ccc(NC(=O)c3cc(NC(=O)C(=O)c4c[nH]c5ccccc45)cc(OC)c3)cc2C(F)(F)F)CC1	SKKanGAS inh 99, Granule exo inh 56! | Granule exo CP1 86
CCOC(=O)c1c(NC(=O)Cn2cnc3sc(C)c(-c4ccccc4)c3c2=O)sc(C)c1C	none
Oc1ccc(N2CCN(C(=S)NCCc3ccccc3)CC2)cc1	none
O=C(O)c1ccc(Cl)c(S(=O)(=O)N(Cc2ccccc2)c2ccccc2)c1	Granule exo inh 63 | Granule exo CP1 inactive
Cc1ccc(-c2nc(C(=O)NCCCN3CCOCC3)cc3c2[nH]c2ccccc23)cc1	PP1 inh 15, Granule exo inh 56 | Granule exo CP1 inactive
O=C(CN(Cc1ccco1)C(=O)Cn1nnc(-c2cccs2)n1)NCC1CCCO1 (stereo not given)	none
COc1ccc(C(O)(CCN2CCCCC2)C2CCCCC2)cc1 (stereo not given)	Granule exo inh 75 | Granule exo CP1 inactive
CC(=O)c1c(C)n(-c2cccc(Cl)c2)c2ccc(O)cc12	Granule exo inh 81 | Granule exo CP1 inactive
CS(=O)(=O)c1nc2c(cc1C#N)CCCC2	none
CCN(CC)S(=O)(=O)c1ccc(S(=O)(=O)N2CCC(N3CCCCC3)CC2)cc1	Granule exo inh 62 | Granule exo CP1 inactive
COc1cccc(CN(C)C(c2ccccc2)c2ccccc2)c1OC	Granule exo inh 89 | Granule exo CP1 inactive
CC(=O)NC(c1ccco1)c1cc(F)c2cccnc2c1O (stereo not given)	none (no result: SKKanGAS inh)
Cc1c(Cl)cccc1NC(=S)Nc1ccc(S(=O)(=O)Nc2ncccn2)cc1	none (no result: PP5 inh, SKKanGAS inh, PP1 inh)
CC(=O)Cn1c(N2CCC(Cc3ccccc3)CC2)nc2c1c(=O)[nH]c(=O)n2C	none
OC(CNCC(c1ccc(Cl)cc1Cl)c1c[nH]c2ccccc12)c1ccccc1 (stereo not given)	SKKanGAS inh 80, Granule exo inh 100 | Granule exo CP1 88
CCOC(=O)[C@]12CCCC=C1N(CCC1=CCCCC1)C(=O)[C@H](CC(=O)NCc1ccccc1)C2	none (no result: IDE cell inh, PP5 inh, IDE act, SKKanGAS inh, PP1 inh)
O=c1c2cc(F)ccc2sn1-c1ccccc1Cl	Granule exo inh 64 (no result: IDE cell inh, PP5 inh, IDE act, SKKanGAS inh, PP1 inh) | Granule exo CP1 103
CCC1CCC(N2CCN(c3ccc([N+](=O)[O-])cc3)CC2)CC1 (stereo not given)	Granule exo inh 74 (no result: IDE cell inh, PP5 inh, PP1 inh) | Granule exo CP1 inactive
CN1CCN(CCCNC(=O)c2ccc(/C=C3\Sc4ccccc4N(Cc4ccccc4F)C3=O)cc2)CC1	Granule exo inh 66 (no result: IDE cell inh, PP5 inh, PP1 inh) | Granule exo CP1 inactive
CC(CC12CC3CC(CC(C3)C1)C2)NCc1ccccc1O (stereo not given)	Granule exo inh 61 | Granule exo CP1 inactive
CC(=O)N(C)c1nc(N)n(-c2ccccc2)n1	none
Cc1ccc(C(C)C)c(OCCNCCc2ccccc2)c1	Granule exo inh 64 | Granule exo CP1 inactive
CCCn1cc(C(=O)N(C)C2CCCN(Cc3ccccc3F)C2)c(C)n1 (stereo not given)	none
Cc1ccc(F)c(NC(=O)c2ccc(Cn3cc(Cl)cn3)cc2)c1	none
CCN(CC)CCn1c(=N)n(CC(=O)c2ccc(C)cc2)c2ccccc21	Granule exo inh 56 | Granule exo CP1 inactive
COCc1cc(C)nc(OCC(=O)N/N=C/c2ccc(-c3cc([N+](=O)[O-])ccc3Cl)o2)c1C#N	none
